Only some compounds are listed: those with a hit (about 2% of all), similar ones and a draw of the others.
NPR2 activator = human GC-B receptor activators, primary screen, HEK293 GC-B cells, cGMP TR-FRET, EC30 CNP | Atrial natriuretic peptide receptor 2 (Homo sapiens), P20594 | 0% at EC30 CNP, 100% saturating CNP | activation, % at 10 µM | hit rate 0.11% among 370,000 | AID 1920062, 2024;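 active = activation at 10 µM reaching about 35% in either raw or pattern-adjusted values, limit read from the data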
Neddyl block = inhibitors of cullin neddylation, primary screen, biochemical, TR-FRET, uHTS, NAE and Ubc12. inhibition, % at 25 µM. hit rate 0.58% among 360,000. AID 651699, 2012; in the data active = inhibition above about 36%
A3G deaminase = APOBEC3G DNA deaminase inhibitors, primary screen, biochemical, fluorescence, single-stranded DNA substrate, uHTS. DNA dC->dU-editing enzyme APOBEC-3G (Homo sapiens), Q9HC16. recombinant A3G, ssDNA deamination FAM/TAMRA fluorescence. inhibition, % at 20 µM. hit rate 0.28% among 330,000. AID 493012, 2011;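 active = inhibition of at least 40% at 20 µM, with no more than 30% in the related APOBEC3A deaminase screen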;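 note: plate controls were DMSO wells with A3G for no effect and wells lacking A3G enzyme for full effect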
A3A deaminase = APOBEC3A ssDNA deaminase inhibitors, primary screen, selectivity assay for APOBEC3G inhibitor project, biochemical, FAM/TAMRA oligo cleavage fluorescence; AID 493011, 2011; recombinant A3A, FAM/TAMRA ssDNA deamination fluorescence; hit rate 0.41% among 330,000; inhibition, % at 20 µM;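 active = at least 40% inhibition at 20 µM here, with at most 30% in a related deaminase screen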;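 note: plate controls were A3A with DMSO for no effect and wells lacking A3A enzyme for full effect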
PfG6PD inh = PfG6PD enzyme inhibitors, primary screen, biochemical, fluorescence intensity, uHTS | PfGluPho enzyme, NADPH resazurin-diaphorase fluorescence | inhibition, % at 20 µM | hit rate 0.78% among 350,000;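 active = inhibition reaching at least a set limit at 20 µM in the primary screen, cut at about 59% in these data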;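 note: 0% = DMSO wells with substrate and 100% = DMSO wells lacking glucose-6-phosphate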
GC-A act = GC-A stimulated cGMP production enhancers – HEK293 GC-A cells, cGMP TR-FRET, EC30 ANP, primary screen | 0% at EC30 ANP, 100% saturating ANP | activation, % at 10 µM | hit rate 0.14% among 370,000 | AID 1671463, 2021; in the data active = activation above about 40%
Target sequence (P16066 whole entry, looked up): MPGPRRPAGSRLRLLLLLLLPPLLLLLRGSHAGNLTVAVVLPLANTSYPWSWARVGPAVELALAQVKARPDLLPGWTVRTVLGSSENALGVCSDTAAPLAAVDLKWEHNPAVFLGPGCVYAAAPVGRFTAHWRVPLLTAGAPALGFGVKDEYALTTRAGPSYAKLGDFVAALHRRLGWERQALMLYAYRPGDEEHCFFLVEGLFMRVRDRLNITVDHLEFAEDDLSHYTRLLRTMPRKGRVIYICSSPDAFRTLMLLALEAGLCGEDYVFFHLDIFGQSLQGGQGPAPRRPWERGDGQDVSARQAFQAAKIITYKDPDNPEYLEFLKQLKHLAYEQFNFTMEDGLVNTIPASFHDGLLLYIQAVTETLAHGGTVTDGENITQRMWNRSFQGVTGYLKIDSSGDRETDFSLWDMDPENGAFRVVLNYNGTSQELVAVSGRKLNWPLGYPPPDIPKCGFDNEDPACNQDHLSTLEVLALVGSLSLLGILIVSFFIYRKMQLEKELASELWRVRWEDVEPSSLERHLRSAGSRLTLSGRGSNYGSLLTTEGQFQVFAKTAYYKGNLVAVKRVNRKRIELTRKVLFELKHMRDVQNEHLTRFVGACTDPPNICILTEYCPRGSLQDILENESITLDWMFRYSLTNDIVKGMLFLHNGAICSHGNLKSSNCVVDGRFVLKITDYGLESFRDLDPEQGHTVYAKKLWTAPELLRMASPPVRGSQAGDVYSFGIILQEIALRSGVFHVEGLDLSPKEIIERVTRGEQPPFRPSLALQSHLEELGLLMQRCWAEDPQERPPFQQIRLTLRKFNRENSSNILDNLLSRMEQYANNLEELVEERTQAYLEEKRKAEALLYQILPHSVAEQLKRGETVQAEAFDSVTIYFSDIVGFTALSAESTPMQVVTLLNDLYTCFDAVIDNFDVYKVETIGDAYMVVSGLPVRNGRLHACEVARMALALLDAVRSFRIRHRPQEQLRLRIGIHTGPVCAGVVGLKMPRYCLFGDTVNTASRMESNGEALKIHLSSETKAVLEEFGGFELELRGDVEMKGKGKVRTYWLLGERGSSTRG
PfG6PD confirm = PfG6PD inhibitors, hit retest, confirmation, biochemical, fluorescence intensity, single concentration; recombinant PfGluPho, NADPH-diaphorase-resazurin fluorescence; shares compounds with PfG6PD inh; hit rate 34% among 2,400; inhibition, % at 20 µM; AID 504753, 2011;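 active = inhibition of at least 50% at 20 µM in any single replicate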;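 note: 0% = DMSO with substrate and 100% = DMSO lacking glucose-6-phosphate substrate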
Diaph ctr 10uM = diaphorase inhibitors and chemical oxidizers, confirmation, counter-screen for P. falciparum G6PD inhibitor project, biochemical, fluorescence intensity, 10 µM NADPH; inhibition, % at 20 µM; shares compounds with PfG6PD inh; hit rate 39% among 820; diaphorase-coupled resazurin reduction, NADPH 10 uM;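 active = average inhibition reaching 50% or more with the compound at 20 µM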;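 note: resorufin red fluorescence formed as diaphorase reduces resazurin using NADPH; 0% = DMSO with enzyme and 100% = DMSO without enzyme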
Diaph ctr 30uM = diaphorase inhibitors and chemical oxidizers, confirmation, counter-screen for P. falciparum G6PD inhibitor project, biochemical, fluorescence intensity, 30 µM NADPH. shares compounds with PfG6PD inh. Diaphorase/resazurin coupled assay, resorufin fluorescence. inhibition, % at 20 µM. hit rate 29% among 820;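 active = inhibition averaging 50% or more, tested at 20 µM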;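 note: 0% = DMSO with enzyme and 100% = DMSO wells lacking diaphorase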
* marks the source's active call; other numbers are inactive results; · = no result shown.

SMILES	NPR2 activator	Neddyl block	A3G deaminase	A3A deaminase	PfG6PD inh	GC-A act	PfG6PD confirm	others
Cc1c(NS(=O)(=O)c2cccc(C(=O)NCc3ccccc3Cl)c2)c(=O)n(-c2ccccc2)n1C	-2	14	-4	-1	-4	0	·
Cc1cc(C)c[n+](C2=C([O-])c3ccccc3C(=O)/C2=N\S(=O)(=O)c2cccs2)c1	1	-45	-11	2	66*	-1	50*	Diaph ctr 10uM=50*;Diaph ctr 30uM=44
CCOC(=O)N/N=C/c1cn(CCCOc2ccc(C)cc2)c2ccccc12	-6	-1	-9	-5	-8	-10	·
Fc1ccc(-n2c(-c3ccco3)n[nH]c2=S)cc1	0	16	·	·	39	4	·
O=[N+]([O-])c1ccc(Oc2cccc3cccnc23)c(Cl)c1	-6	-32	-7	-3	111*	-7	80*	Diaph ctr 10uM=72*;Diaph ctr 30uM=60*
Cc1cccc(C)c1NC(=O)C1CCCN1S(=O)(=O)c1cccc2cccnc12 (stereo unspecified)	-3	·	·	·	·	0	·
O=C(Cc1ccc(-n2c(=O)c3ccccc3n(Cc3ccccc3F)c2=O)cc1)NCC1CCCO1 (stereo unspecified)	27	-19	1	1	6	29	·
Cc1ccc(-n2nc3c(N4CCC(C(=O)NCc5ccc(C)o5)CC4)nnc(C)c3c2C)cc1	-8	8	-1	-2	18	8	·
N#Cc1cc2ccc(N3CCOCC3)cc2cc1C#N	-5	17	0	0	63*	1	29
COc1ccc(OC)c(/C=N/NC(=O)c2c(C)nc3ccc(C)cn23)c1	-2	·	-5	-1	62*	8	43
c1ccc2oc(-c3nn4c(Cn5cnc6ccccc65)nnc4s3)cc2c1	0	-73	-4	1	15	0	·
CN(C)C(=S)NC(=S)Nc1ccc2ccccc2c1	2	-146	·	·	71*	13	6
CC1=CC(C)(C)NC(=S)N1c1cc(C)cc(C)c1	-1	7	-5	-4	63*	1	23
O=C1OC(c2ccc3ccccc3c2O)(c2ccc3ccccc3c2O)c2ccccc21	-3	0	·	·	75*	-9	57*	Diaph ctr 10uM=15;Diaph ctr 30uM=11
Cc1ccc(S(=O)(=O)NC(=O)Nc2ccc(N(C)C)cc2)cc1	6	-34	3	4	73*	-78	21
Nc1ccc(N2CCCC2)c(S(=O)(=O)Nc2cccc(C(F)(F)F)c2)c1	-2	8	5	-4	80*	0	27
COC(=O)[C@H](CC(C)C)N(CCc1cn(Cc2ccccc2)nn1)S(=O)(=O)c1ccccc1Br	6	·	·	·	·	-1	·
O=C1Nc2cc(C(=O)NCCN3CCCCCC3)ccc2S/C1=C/c1ccccc1F	7	18	·	·	99*	11	45
CCCCCCCCNC(=O)C1CSCCS(=O)(=O)N1Cc1ccc(OC)cc1 (stereo unspecified)	5	·	·	·	·	-1	·
CC(C)(C)c1ccc(C(=O)Nc2sc3c(c2C(=O)O)CCC3)cc1	-3	·	-6	-4	76*	-2	59*	Diaph ctr 10uM=34;Diaph ctr 30uM=15

From PubChem
